Measurements reported in PubChem BioAssay AID624255 (Broad Institute, 2012).
Hit rate of the full screen: of about 77,000 compounds, about 4,600 (6%) were called active. Inconclusive results (about 1%) are left out. The sample holds actives, similar compounds and a random draw of the others, so the mix is not that of the screen. Unmarked numbers belong to inactive results.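 How the source made its calls: active means mean inhibition above about 93%, with at least 55% of replicates each passing it (limit read from the data, passing the limit was not always enough); inconclusive means only one of those two conditions holds; inactive means neither condition holds.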

test: growth inhibition of T. cruzi in host fibroblasts – cell-based, beta-gal Tulahuen parasites, NIH3T3 host, luminescence, primary screen (AID 624255); settings: T. cruzi beta-gal in NIH3T3, GalScreen luminescence, 90 h; at 8.34 µM; hits give high values

Q: With Cc1noc(C)c1S(=O)(=O)Nc1ccc2c(c1)C(=O)N([C@@H](C)CO)C[C@H](C)[C@@H](CN(C)C(=O)Nc1cccc3ccccc13)OCCCC[C@H](C)O2 as the molecule, how does the inhibition read?
A: 104% (active)

Q: With O=C(C[C@H]1C=C[C@H](NC(=O)C2CCOCC2)[C@@H](CO)O1)NCC1CC1 as the molecule, how does the inhibition read?
A: -20.7%

Q: Which inhibition does the source give for O=C(Nc1cc(Cl)cc(Cl)c1)N[C@H]1CC[C@@H](CCNS(=O)(=O)c2cccc(F)c2)O[C@H]1CO here?
A: 117% (active)

Q: For C[C@H]1CN([C@@H](C)CO)C(=O)Cc2cc(NC(=O)Cc3cn(C)c4ccccc34)ccc2O[C@@H]1CN(C)Cc1ccc(C(F)(F)F)cc1, which inhibition is on record?
A: 103% (active)

Q: Which inhibition does the source give for C[C@@H]1CCCCO[C@@H](CN(C)Cc2ccccc2)[C@H](C)CN([C@H](C)CO)C(=O)c2cc(NC(=O)Nc3cccc4ccccc34)ccc2O1 here?
A: 112% (active)

Q: For COc1ccc(-c2ccc3c(c2)[C@@H]2[C@@H](CCN2C(=O)Cc2ccccn2)[C@H](CO)N3C)cc1, which inhibition is on record?
A: 90.9% (active)

Q: Which inhibition does the source give for CN(C)C(=O)C[C@@H]1C[C@@H]2c3cc(NC(=O)c4ccc5c(c4)OCO5)ccc3O[C@@H]2[C@H](CO)O1 here?
A: -59.5%

Q: For COCC#Cc1ccc2c(c1)O[C@H](CN(C)C(=O)CC1CC1)[C@@H](C)CN([C@@H](C)CO)S2(=O)=O, which inhibition is on record?
A: 72.2%

Q: For CC(=O)Nc1ccc2c(c1)C(=O)N(C)[C@@H]1CC[C@@H](CC(=O)NCC3CCCCC3)O[C@@H]1CO2, which inhibition is on record?
A: 8.56%

Q: For C[C@@H]1CN([C@@H](C)CO)C(=O)c2cc(NC(=O)Nc3cccc4ccccc34)ccc2O[C@H]1CN(C)Cc1ccc(Cl)c(Cl)c1, which inhibition is on record?
A: 97.7% (active)

Q: With CC(C)CC#Cc1cnc2c(c1)C(=O)N([C@@H](C)CO)C[C@@H](C)[C@H](CN(C)C(=O)Cc1ccncc1)O2 as the molecule, how does the inhibition read?
A: 107% (active)

Q: For C[C@@H]1CN([C@@H](C)CO)C(=O)c2cc(NC(=O)C3CCCCC3)ccc2O[C@@H](C)CCCCO[C@@H]1CN(C)Cc1ccc(C(=O)O)cc1, which inhibition is on record?
A: 15.2%

Q: Which inhibition does the source give for CC(=O)N(C)C[C@@H]1[C@@H](c2ccc(-c3ccccc3F)cc2)[C@@H](CO)N1C(C)=O here?
A: 113% (active)

Q: For CC(C)NC(=O)N(C)C[C@@H]1Oc2ncc(-c3ccc(C(=O)N(C)C)cc3)cc2C(=O)N([C@H](C)CO)C[C@H]1C, which inhibition is on record?
A: 35.4%

Q: For CC(C)NC(=O)N(C)C[C@@H]1OCCCC[C@@H](C)Oc2ccc(NC(=O)c3ccccc3)cc2C(=O)N([C@@H](C)CO)C[C@H]1C, which inhibition is on record?
A: 30.5%

Q: Which inhibition does the source give for C[C@@H]1CN([C@@H](C)CO)S(=O)(=O)c2ccc(-c3ccncc3)cc2O[C@@H]1CN(C)C(=O)Nc1ccc(F)cc1 here?
A: 100% (active)

Q: For COCC(=O)N1CCCCN2[C@H](C1)[C@@H](c1ccc(-c3ccccc3)cc1)[C@@H]2CO, which inhibition is on record?
A: 53.8%

Q: With CN1c2ccc(-c3ccccc3)cc2[C@@H]2[C@@H](CCN2C(=O)c2ccccc2)[C@H]1CO as the molecule, how does the inhibition read?
A: 62.4%

Q: Which inhibition does the source give for N#C[C@@H]1[C@@H](c2ccc(-c3ccccc3)cc2)[C@@H](CO)N1C(=O)Cc1ccccc1 here?
A: 31%

Q: For CNC[C@@H]1OCCCC[C@H](C)Oc2ccc(NC(=O)Nc3ccccc3)cc2C(=O)N([C@H](C)CO)C[C@H]1C, which inhibition is on record?
A: 28.6%

Q: With COc1ccc(NC(=O)Nc2ccc3c(c2)C(=O)N([C@@H](C)CO)C[C@H](C)[C@@H](CN(C)Cc2ccc4c(c2)OCO4)O3)cc1 as the molecule, how does the inhibition read?
A: 31.2%

Q: For O=C(c1cccc(F)c1)N1CC[C@@H]2[C@@H](CO)Nc3ccc(C#Cc4cccc(F)c4)cc3[C@@H]21, which inhibition is on record?
A: 110% (active)

Q: For COc1cccc(S(=O)(=O)N2CCCCN3[C@H](C2)[C@@H](c2ccc(C4=CCCCC4)cc2)[C@@H]3CO)c1, which inhibition is on record?
A: 51.4%

Q: For CO[C@@H]1CC[C@H]2CCOc3c(C#N)cccc3C(=O)N(C)C[C@@H](OC)[C@H](C)C(=O)N(C)C[C@@H]1O2, which inhibition is on record?
A: 20.8%

Q: With CC(C)C#Cc1ccc([C@H]2[C@H](CO)N3CCCCN(C(=O)NC(C)C)C[C@@H]23)cc1 as the molecule, how does the inhibition read?
A: 104% (active)

Q: For CS(=O)(=O)N1CCCCN2[C@H](CO)[C@H](c3ccc(-c4cccc(C#N)c4)cc3)[C@H]2C1, which inhibition is on record?
A: 74.2%

Q: For C[C@H]1CN([C@@H](C)CO)S(=O)(=O)c2ccc(-c3cncnc3)cc2O[C@H]1CN(C)Cc1ccncc1, which inhibition is on record?
A: 25.1%

Q: With C[C@H](O)C#Cc1ccc2c(c1)O[C@@H](CN(C)Cc1cncnc1)[C@H](C)CN([C@H](C)CO)S2(=O)=O as the molecule, how does the inhibition read?
A: -5.8%

Q: Which inhibition does the source give for CCNC(=O)Nc1ccc2c(c1)C(=O)N(C)[C@@H]1CC[C@@H](CC(=O)NC3CCCCC3)O[C@H]1CO2 here?
A: 12.5%

Q: Which inhibition does the source give for O=C(N[C@H]1CC[C@H](CCNS(=O)(=O)c2ccc(F)cc2)O[C@H]1CO)c1cccnc1 here?
A: 14.1%

Q: With C[C@H]1CCCCO[C@@H](CN(C)C(=O)Cc2ccccc2)[C@@H](C)CN([C@@H](C)CO)C(=O)c2cc(NC(=O)c3ccccc3)ccc2O1 as the molecule, how does the inhibition read?
A: 33.7%

Q: With CCC(=O)N1C[C@@H](C)[C@H](OC)CN(C)C(=O)c2ccc(NC(=O)Nc3ccccc3)cc2OC[C@@H]1C as the molecule, how does the inhibition read?
A: 13.5%

Q: Which inhibition does the source give for COc1cccc(C#Cc2cnc3c(c2)C(=O)N([C@@H](C)CO)C[C@H](C)[C@@H](CN(C)C(C)=O)O3)c1 here?
A: -12.9%

Q: Which inhibition does the source give for O=C(Cc1ccccn1)NCC[C@H]1CC[C@H](NC(=O)Nc2ccc(F)cc2)[C@@H](CO)O1 here?
A: 10.8%

Q: For COc1ccccc1C(=O)Nc1ccc2c(c1)C(=O)N(C)C[C@@H](OC)[C@@H](C)CN(CC1CC1)[C@@H](C)CO2, which inhibition is on record?
A: 21.2%

Q: For CC(C)NC(=O)N1CCCCN2[C@@H](CO)[C@@H](c3ccc(C#Cc4ccccc4)cc3)[C@@H]2C1, which inhibition is on record?
A: 80.4%

Q: With C[C@H](O)C#Cc1ccc2c(c1)O[C@H](CN(C)Cc1cncnc1)[C@H](C)CN([C@@H](C)CO)S2(=O)=O as the molecule, how does the inhibition read?
A: 36.8%

Q: For COC(=O)C[C@@H]1CC[C@H]2[C@H](COc3ccc(NC(=O)c4cccs4)cc3C(=O)N2C)O1, which inhibition is on record?
A: 2.22%

Q: Which inhibition does the source give for COc1ccc(NC(=O)Nc2ccc3c(c2)C(=O)N([C@@H](C)CO)C[C@@H](C)[C@H](CN(C)C(=O)NC(C)C)OCCCC[C@H](C)O3)cc1 here?
A: 19.2%

Q: Which inhibition does the source give for C[C@@H]1CN([C@@H](C)CO)C(=O)c2cc(-c3cncnc3)cnc2O[C@@H]1CN(C)C(=O)c1ccccc1F here?
A: 92.3%

Q: For C/C=C/c1ccc([C@@H]2[C@@H](CO)N(C(C)=O)[C@H]2CN(C)C(=O)CN(C)C)cc1, which inhibition is on record?
A: -6.45%

Q: For COc1cccc(S(=O)(=O)N(C)C[C@@H]2Oc3cc(C#CCN(C)C)ccc3S(=O)(=O)N([C@@H](C)CO)C[C@@H]2C)c1, which inhibition is on record?
A: 91.4%

Q: With C[C@@H]1CCCCO[C@H](CN(C)S(=O)(=O)c2cn(C)cn2)[C@H](C)CN([C@@H](C)CO)C(=O)c2cc(NC(=O)Nc3ccc(C(F)(F)F)cc3)ccc2O1 as the molecule, how does the inhibition read?
A: 29.7%

Q: With O=C(C[C@H]1C[C@H]2c3cc(NC(=O)Cc4ccncc4)ccc3O[C@H]2[C@@H](CO)O1)NCc1cccc(F)c1 as the molecule, how does the inhibition read?
A: -15.1%

Q: With CCN(C[C@@H]1[C@@H](c2ccccc2)[C@H](CO)N1C(C)=O)C(=O)NC(C)C as the molecule, how does the inhibition read?
A: 7.85%

Q: Which inhibition does the source give for C[C@@H]1CCCCO[C@@H](CN(C)S(=O)(=O)c2ccc(F)cc2)[C@@H](C)CN([C@@H](C)CO)C(=O)c2cc(NS(=O)(=O)c3cccs3)ccc2O1 here?
A: 10.6%

Q: For CNC[C@H]1OCCCC[C@@H](C)Oc2ccc(NS(C)(=O)=O)cc2C(=O)N([C@@H](C)CO)C[C@H]1C, which inhibition is on record?
A: 61.9%

Q: For Cc1noc(C)c1S(=O)(=O)Nc1ccc2c(c1)C(=O)N([C@@H](C)CO)C[C@@H](C)[C@H](CN(C)C(=O)Nc1cccc3ccccc13)O2, which inhibition is on record?
A: -148%

Q: Which inhibition does the source give for C[C@@H]1CCCCO[C@@H](CN(C)CC2CCCCC2)[C@H](C)CN([C@H](C)CO)C(=O)c2cc(NC(=O)C3CCCCC3)ccc2O1 here?
A: 51.3%

Q: For C[C@H]1CN([C@@H](C)CO)C(=O)c2cc(C#Cc3ccccc3F)cnc2O[C@@H]1CN(C)C(=O)C1CC1, which inhibition is on record?
A: -11.1%

Q: Which inhibition does the source give for COc1ccc(CN(C)C[C@H]2Oc3ccc(NS(=O)(=O)c4ccc(C)cc4)cc3C(=O)N([C@@H](C)CO)C[C@H]2C)cc1 here?
A: 37.9%

Q: With CCC(=O)N(C)C[C@H]1Oc2cc(C#CC3CC3)ccc2S(=O)(=O)N([C@H](C)CO)C[C@H]1C as the molecule, how does the inhibition read?
A: -39.9%

Q: With OC[C@@H]1[C@@H](c2ccc(-c3ccccc3F)cc2)[C@@H]2CN(Cc3cncnc3)CCCCN12 as the molecule, how does the inhibition read?
A: 74.2%

Q: For C[C@@H]1CN([C@H](C)CO)S(=O)(=O)c2ccc(C#CCC3CCCC3)cc2O[C@H]1CN(C)C(=O)CC1CC1, which inhibition is on record?
A: 119% (active)

Q: Which inhibition does the source give for COc1ccccc1NC(=O)N[C@H]1CC[C@@H](CCn2cc(C3(O)CCCC3)nn2)O[C@@H]1CO here?
A: 0.23%

Q: With CN1[C@H](C(=O)N2CCc3ccccc3C2)[C@@H](CO)[C@@H]2Cn3c(ccc(-c4cncnc4)c3=O)[C@@H]21 as the molecule, how does the inhibition read?
A: 79.8%

Q: Which inhibition does the source give for O=C(N[C@@H]1CC[C@H](CCn2cc(-c3ccccc3)nn2)O[C@H]1CO)c1cnccn1 here?
A: 20.6%

Q: With C[C@@H]1CN([C@@H](C)CO)S(=O)(=O)c2ccc(C#Cc3ccncc3)cc2O[C@@H]1CN(C)S(=O)(=O)c1ccccc1 as the molecule, how does the inhibition read?
A: 11.5%
